Laboratory results taken from PubChem BioAssay (NCATS).
Where “and” joins values, the source holds several entries; their conditions need not be identical. Equal values may be shown once. Inconclusive results are not listed. The source holds several records for some structures; these can differ, active in one and inactive in another. Calls of active or inactive are those of the source. Unless noted, calls follow the shape of the dose curve; as a rule, active = well fitted curve in the direction sought with a large enough effect; inconclusive = small, poorly fitted or top-dose-only effect, or another doubt; inactive = no such curve, though single readings can be large; an effect the other way counts as inactive or inconclusive.

Key:
[1] = P-glycoprotein substrates identified in KB-3-1 adenocarcinoma cell line, qHTS therapeutic library screen (AID 1346986); also: nearly all actives have a fitted effect of over 60% in size;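 also: potency is read from the fitted curve at half-maximal effect; potency is for cytotoxicity meaning loss of cell viability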
How it was run: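 Dose-response cytotoxicity, KB-3-1 vs P-gp-high KB-8-5-11, no colchicine in assay medium. Read: CellTiter-Glo at 72 h.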

[2] = Primary qHTS for inhibitors of nuclear receptor binding SET domain protein 2 (NSD2) in an isogenic RCH-ACV NSD2 p.E1099K mutant (9B) (AID 1645876); also: nearly all actives have a fitted effect of over 70% in size; also: potency is read from the fitted curve at half-maximal effect
[3] = Primary qHTS for inhibitors of nuclear receptor binding SET domain protein 2 (NSD2) in an RCH-ACV wild type WT cells (2C) (AID 1645877); also: nearly all actives have a fitted effect of over 70% in size; also: potency is read from the fitted curve at half-maximal effect
[4] = target: Phospholipid hydroperoxide glutathione peroxidase GPX4 (Homo sapiens) (UniProt P36969); assay: Primary qHTS Assay for Inhibitors of Recombinant Selenoprotein Glutathione Peroxidase 4 (GPX4) (AID 1845192); settings: outcome: dose series up to 50 µM unless noted; also: nearly all actives have a fitted effect of over 65% in size; as to activity change, negative = inhibition: % is scaled to controls: 0 for no effect and ±100 for the full control effect
Chain of Phospholipid hydroperoxide glutathione peroxidase GPX4 (Homo sapiens) (P36969 whole entry, looked up): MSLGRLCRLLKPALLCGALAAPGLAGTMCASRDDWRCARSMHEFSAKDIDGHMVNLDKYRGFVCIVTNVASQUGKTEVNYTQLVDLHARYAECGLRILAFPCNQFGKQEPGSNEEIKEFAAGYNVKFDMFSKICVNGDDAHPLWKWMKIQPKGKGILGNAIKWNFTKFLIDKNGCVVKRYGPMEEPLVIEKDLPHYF
How it was run: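 NADPH consumption followed by fluorescence at 340/450 nm, t=0 and after 15 min at room temperature. Reaction started with cumene hydroperoxide (0.5 mM final) after 30 min compound–GPX4 preincubation; final 200 nM GPX4, 100 nM GR, 1 mM GSH, 0.5 mM NADPH.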

[5] = qHTS drug screen for cell cycle checkpoint inhibitors in PARPi-resistant BRCA-mutant ovarian cancer cell lines. (AID 1963452; calls by dose curve); settings: PEO1/OlaR viability, CellTiter-Glo luminescence, 96 h, stronger effect = lower value
How it was run: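 PEO1, PEO4 and PEO1/OlaR ovarian cancer cells, 600 per well, exposed 96 h at 37C to a dilution series. Viability read by CellTiter-Glo luminescence, normalized to DMSO and empty wells; activity summarized as Z-AUC.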

[6] = target: Glutathione peroxidase 1 (Homo sapiens) (UniProt P07203); assay: Primary qHTS Assay for Inhibitors of Recombinant Selenoprotein Glutathione Peroxidase 1 (GPX1) (AID 1845191); also: nearly all actives have a fitted effect of over 65% in size
Chain of Glutathione peroxidase 1 (Homo sapiens) (P07203 whole entry, looked up): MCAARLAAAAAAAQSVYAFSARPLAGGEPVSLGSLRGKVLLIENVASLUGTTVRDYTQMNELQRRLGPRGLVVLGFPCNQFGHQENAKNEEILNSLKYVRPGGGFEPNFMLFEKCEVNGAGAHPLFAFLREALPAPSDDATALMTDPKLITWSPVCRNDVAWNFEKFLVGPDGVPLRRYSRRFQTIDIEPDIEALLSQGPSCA
How it was run: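 NADPH consumption tracked by fluorescence at 340/450 nm between t=0 and t=15 min, room temperature. Final mix: 10 nM GPX1, 100 nM glutathione reductase, 1 mM GSH, 0.5 mM NADPH, 0.5 mM cumene hydroperoxide, 0.01% BSA; 30 min compound–enzyme preincubation.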

[7] = P-glycoprotein substrates identified in KB-8-5-11 adenocarcinoma cell line, qHTS therapeutic library screen (AID 1346987); also: nearly all actives have a fitted effect of over 65% in size; also: potency is read from the fitted curve at half-maximal effect
How it was run: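 In this qHTS, P-gp-rich KB-8-5-11 cells received library compounds across a concentration range. Viability was quantified by luminescence after 72 h at 37 degree C.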

[8] = qHTS assay to identify inhibitors of the type 1 interferon - major histocompatibility complex class I in skeletal muscle: Counter screen cell viability and HiBit confirmation (AID 1347412); settings: iHSKM muscle cells + IFN-b, HiBiT or CellTiter-Glo, 24 h, at 45.9 µM (top of the series); also: % is scaled to controls: 0 for no effect and ±100 for the full control effect; nearly all actives have a fitted effect of over 60% in size
How it was run: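 Luminescence read-out: Nano-Glo HiBiT lytic signal from C-terminally HiBiT-tagged HLA-B in CRISPR-edited human myoblasts, plus CellTiter Glo ATP as viability counter screen. IFN-beta 4.0 ng/ml; 24 hrs treatment at 37 C, 5% CO2.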

[9] = target: Calcium and integrin-binding protein 1 (Homo sapiens) (UniProt Q99828); assay: Primary qHTS for Identification of Calcium Integrin Binding Protein 1 (CIB1) Competitor (AID 1508620);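 also: GST tagged CIB1 binding a fluorescein labelled alphaIIb integrin peptide tracer; top concentration of the series differs between compounds; % is scaled to controls: 0 for no effect and ±100 for the full control effect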
Chain of Calcium and integrin-binding protein 1 (Homo sapiens) (Q99828 whole entry, looked up): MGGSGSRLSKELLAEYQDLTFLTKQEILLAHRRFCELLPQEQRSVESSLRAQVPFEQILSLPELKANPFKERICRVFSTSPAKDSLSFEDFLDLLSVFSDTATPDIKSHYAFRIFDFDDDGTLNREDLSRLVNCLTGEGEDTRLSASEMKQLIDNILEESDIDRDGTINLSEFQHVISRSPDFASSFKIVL
How it was run: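 CIB1-GST (1 uM final) and compound incubated 15 min at room temperature before adding FITC-alphaIIb peptide tracer (100 nM final). Competition for binding read by fluorescence polarization (ex 480, em 540) after another 15 min at room temperature.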

[10] = target: Catechol O-methyltransferase (Homo sapiens) (UniProt P21964); assay: Confirmatory Screen for Target Class Profiling of Small Molecule Inhibitors of Methyltransferases (AID 1745852; calls by dose curve; as to activity change, negative = inhibition: % is scaled to controls: 0 for no effect and ±100 for the full control effect); settings: MTase-Glo luminescence, SAH detection, recombinant enzyme; measured here: COMT max response; stronger effect = lower value
Chain of Catechol O-methyltransferase (Homo sapiens) (P21964 whole entry, looked up): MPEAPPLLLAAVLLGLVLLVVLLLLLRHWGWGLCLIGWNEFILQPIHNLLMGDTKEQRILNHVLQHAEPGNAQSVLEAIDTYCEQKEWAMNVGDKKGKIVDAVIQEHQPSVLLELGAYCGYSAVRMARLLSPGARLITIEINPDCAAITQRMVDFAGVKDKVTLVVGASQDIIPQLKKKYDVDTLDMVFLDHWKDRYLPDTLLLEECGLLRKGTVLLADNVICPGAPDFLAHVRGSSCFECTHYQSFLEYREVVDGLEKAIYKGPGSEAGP

[11] = target: Guanidinoacetate N-methyltransferase (Homo sapiens) (UniProt Q14353); assay: as above; settings: activity change, negative = inhibition: at 57.3 µM (top of the series) unless noted
[12] = target: Nicotinamide N-methyltransferase (Homo sapiens) (UniProt P40261); assay: as above; settings: MTase-Glo luminescence, SAH detection, recombinant enzyme; measured here: NNMT max response; stronger effect = lower value
Chain of Nicotinamide N-methyltransferase (Homo sapiens) (P40261 whole entry, looked up): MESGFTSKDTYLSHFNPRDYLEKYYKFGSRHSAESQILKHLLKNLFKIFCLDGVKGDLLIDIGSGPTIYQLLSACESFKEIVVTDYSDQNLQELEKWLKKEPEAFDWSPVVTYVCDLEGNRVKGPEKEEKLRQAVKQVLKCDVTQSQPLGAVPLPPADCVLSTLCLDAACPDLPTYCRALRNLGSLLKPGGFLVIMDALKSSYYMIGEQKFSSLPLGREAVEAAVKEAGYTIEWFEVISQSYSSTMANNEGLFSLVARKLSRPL

[13] = target: Phenylethanolamine N-methyltransferase (Homo sapiens) (UniProt P11086); assay: as above; settings: MTase-Glo luminescence, SAH detection, recombinant enzyme; measured here: PNMT max response; stronger effect = lower value
Chain of Phenylethanolamine N-methyltransferase (Homo sapiens) (P11086 whole entry, looked up): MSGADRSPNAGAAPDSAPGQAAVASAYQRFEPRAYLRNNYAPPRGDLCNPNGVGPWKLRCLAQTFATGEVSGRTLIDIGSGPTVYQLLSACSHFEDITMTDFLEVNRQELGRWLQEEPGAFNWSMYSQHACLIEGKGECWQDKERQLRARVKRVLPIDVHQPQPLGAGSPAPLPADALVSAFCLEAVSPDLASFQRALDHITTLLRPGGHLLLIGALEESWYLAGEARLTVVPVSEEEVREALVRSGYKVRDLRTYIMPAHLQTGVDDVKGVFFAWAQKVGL

[14] = test system: Zika virus NS2B-NS3 protease; assay: Primary screen GU AMC qHTS for Zika virus inhibitors (AID 1347154);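 also: 0% = no-inhibitor control and -100% = no-enzyme control; nearly all actives have a fitted effect of over 70% in size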
How it was run: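 Fluorogenic AMC-substrate cleavage by noncovalent NS2B-NS3 protease complex (25 nM, pH 8.0 Tris buffer with Tween 20) followed for 15 minutes at room temperature (~20% conversion). Percent inhibition from ex340/em450 signal change, fitted by 4-parameter Hill equation.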

[15] = measured here: PEO1 parental Z-AUC

O=c1sn(-c2cccc3ccccc23)c(=O)n1Cc1ccccc1
Potency [1]: inactive | Potency [2]: inactive | Potency [3]: inactive and 7.42 µM (active) | Potency [4]: inactive | Z-AUC [5]: 0.462 (inactive) | Z-AUC [5, 15]: 0.135 | Z-AUC ([5]; measured here: PEO4 Z-AUC): 0.0223

CC(C)CN(CC(=O)N(CCCN1CCCC1=O)CC(N)=O)C(=O)CNCCc1ccccc1F
Potency [1]: inactive | Potency [2]: inactive | Potency [3]: inactive | Potency [6]: inactive

O=C(O)c1c[nH]c2c(ccc3ccccc32)c1=O
Potency [1]: inactive | Potency [2]: inactive | Potency [3]: inactive | Potency [6]: inactive

O=C1/C(=C/c2ccc(O)c(O)c2)Oc2ccccc21
Potency [1]: inactive | Potency [2]: 1840 nM (active) | Potency [3]: 2060 nM (active)

CN[C@H]1CCN(C(=O)c2ccc(Nc3ncc(F)c(-c4cnc(C)n4C(C)C)n3)cc2)C1
Potency [1]: 58 nM (active) | Potency [2]: 92 nM (active) | Potency [3]: 116 nM (active) | Potency [6]: inactive

CC1=CC(=O)C(C(C)C)=CC1=O
Potency [1]: inactive | Potency [2]: 14600 nM (active) | Potency [3]: 6510 nM (active) | Potency [6]: inactive

COC1(c2sc3c(N4CCOCC4)nc(-c4cnc(N)nc4)nc3c2C)COC1
Potency [1]: 184 nM (active) | Potency [2]: 209 nM (active) | Potency [3]: 186 nM (active) | Potency [6]: inactive | Potency [4]: inactive | Z-AUC [5]: -1.69 (inactive) | Z-AUC [5, 15]: -1.58 | Z-AUC ([5]; measured here: PEO4 Z-AUC): -1.08

Nc1ncnc(Nc2ccc(OCc3ccccc3)c(Cl)c2)c1/C=N/OCCN1CCOCC1
Potency [7]: 16400 nM (active) | Potency [2]: 16600 nM (active) | Potency [3]: 8330 nM (active) | Potency [6]: inactive | Potency [4]: inactive | Z-AUC [5]: -0.0964 (inactive) | Z-AUC [5, 15]: 0.0883 | Z-AUC ([5]; measured here: PEO4 Z-AUC): -0.311 | activity change, negative = inhibition ([8]; HiBiT): -8.78% (inactive) | activity change, negative = inhibition ([8]; Viability): 12.2% (inactive)

O=C1CCCC2=C1C1(CCSCC1)N=C(Nc1nc3ccccc3o1)N2
Potency [7]: inactive | outcome [9]: inactive | Potency [2]: inactive | Potency [3]: inactive | Potency [6]: inactive

COC(=O)c1ccc(=O)c2nc3/c(=C/O)c(O)cc(=O)c3[nH]c12
Potency [7]: inactive | Potency [2]: 5170 nM (active) | Potency [3]: 13000 nM (active) | activity [10]: -24.9% | activity change, negative = inhibition [11]: -20.5% | activity [12]: -20% | activity [13]: -28.7% | Potency [6]: inactive

C=C(C)[C@@H]1CCC2=CC(=O)C[C@@H](C)[C@]2(C)C1
Potency [7]: inactive | Potency [2]: inactive | Potency [3]: inactive | Potency [6]: inactive

O=C(NCCc1c[nH]c2ccc(O)cc12)c1ccc2ccccc2c1O
Potency [1]: 8200 nM (active) | Potency [6]: inactive

CN1CCC(c2c(O)cc(O)c3c(=O)cc(-c4ccccc4Cl)oc23)C(O)C1 (stereo not drawn)
Potency [7]: 517 nM (active) | Potency [2]: 291 nM (active) | Potency [3]: 259 nM (active)

O=C1NC(=O)c2cc(Nc3ccc(F)cc3)c(Nc3ccc(F)cc3)cc21
Potency [7]: 14600 nM (active) | Potency [14]: inactive | Potency [6]: inactive

Clc1ccc2ncc(-c3cccc(NC4CCNCC4)n3)n2c1
Potency [7]: 16400 nM (active) | outcome [9]: inactive | Potency [2]: 366 nM (active) | Potency [6]: inactive
